Assay results as given in PubChem BioAssay (NCI).
Several values for one entry are separate records, joined by “and”; a condition that tells them apart may be missing. Identical values can stand only once. This is part of a sample that, as a whole, favours compounds with a hit. Of some 79,000 tested, about 15% had one in any assay. Cut-off read from the data, not from the text of the source: active = growth inhibition above about 70%; inactive = the rest. Where a SMILES comes first, the peptide text is derived from it. The star is where a group is joined. Boc = CC(C)(C)OC(=O)*; Bn = c1ccc(C*)cc1

Key:
[1] = NCI Yeast Anticancer Drug Screen. Data for the rad50 strain (AID 155);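 note: 0% = growth of vehicle-only cultures of the same strain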; conditions: S. cerevisiae rad50 strain growth inhibition; at 50.0 µM; stronger effect = higher value
In short: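 Cells are treated with compound, grown, and their growth is then scored against vehicle-only cultures of the same repair-deficient yeast strain.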

[2] = NCI Yeast Anticancer Drug Screen. Data for the mec2-1 strain (AID 157); conditions: S. cerevisiae mec2-1 strain, at 50.0 µM, stronger effect = higher value
In short: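 Cells of the genetically defined mec2-1 yeast strain are incubated with test compound. Inhibition of growth is calculated against vehicle-treated controls.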

[3] = NCI Yeast Anticancer Drug Screen. Data for the sgs1 mgt1 strain (AID 161);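 note: 0% = growth of cultures given vehicle only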; conditions: S. cerevisiae sgs1 mgt1 strain, at 50.0 µM, stronger effect = higher value
In short: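 Test agents were incubated with a DNA-repair-mutant yeast strain. Growth was then read and compared against vehicle-treated controls.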

[4] = NCI Yeast Anticancer Drug Screen. Data for the cln2 rad14 strain (AID 165);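 note: 0% = growth equal to vehicle treated cultures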; conditions: S. cerevisiae cln2 rad14 strain, at 50.0 µM, stronger effect = higher value
In short: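 The screen exposed genetically defined yeast (cln2 rad14) to test compounds and scored growth inhibition relative to vehicle-treated controls.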

[5] = NCI Yeast Anticancer Drug Screen. Data for the bub3 strain (AID 167); conditions: S. cerevisiae bub3 mutant strain, at 50.0 µM, stronger effect = higher value
In short: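 Part of a panel of yeast mutants defective in DNA damage repair or cell cycle regulation. Each strain is grown with compound, and inhibition is calculated relative to solvent-treated cultures.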

[6] = NCI Yeast Anticancer Drug Screen. Data for the mlh1 rad18 strain (AID 175); conditions: S. cerevisiae mlh1 rad18 strain growth inhibition; at 50.0 µM; stronger effect = higher value
In short: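 Compound-treated yeast growth, normalised to vehicle controls. Strain bears defined DNA repair mutations.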

Measured: growth inhibition

O=C(O)/C=C/c1ccccc1
inactive: [1] 15.1% and 41.8% | [2] 16.6% and 2.4% | [3] 27.5% and 7.65% | [4] 14.8% and 7.35% | [5] 4.1% and 19.3% | [6] 22.2% and 31.9%

O=S(=O)(O)c1cc(N=Nc2cc(S(=O)(=O)O)c3cccnc3c2O)ccc1/C=C/c1ccc(N=Nc2cc(S(=O)(=O)O)c3cccnc3c2O)cc1S(=O)(=O)O
inactive: [1] -16.7% and 18.6% | [2] -17.4% and 7.65% | [3] -26.5% and 7.4% | [4] -24.4% and -55.5% | [5] -18.6% and -62.5% | [6] -111% and -27.9%

CN(C)CC1CCCCC(CN(C)C)C1=O (stereo unspecified)
inactive: [1] -23.1% and -15.7% | [2] -5.8% and 2.95% | [3] -14.8% and -8.7% | [4] 4.4% and -52.7% | [5] -11.8% and 7.95% | [6] -13.6% and -8.7%

O=C(O)/C=C/C(=O)Nc1ccccc1
inactive: [1] -4.8% and -26.8% | [2] -18.7% and -22% | [3] -11.8% and -14.3% | [4] 0.25% and -30.4% | [5] -2.8% and -10.2% | [6] 4.15% and -1.65%

CCOC(=O)CC1(O)C=CC(=O)C=C1
inactive: [1] 9.25% and 14.2% | [2] 0.5% and -5.6% | [3] 0.55% and -5.1% | [4] 15.1% and 21.2% | [5] 6.65% and 22.9% | [6] -6.2% and 36.4%

C[S+](C)C
inactive: [1] -5.65% and -0.05% | [2] -7.25% and -2.1% | [3] -2.9% and -2% | [4] 9.1% and -10% | [5] 4.4% and -7.1% | [6] -18.4% and 12.5%

CC(CCC(C)C(=O)O)C(=O)O (stereo unspecified)
inactive: [1] -10.1% and 40.4% | [2] -12.8% and 9.8% | [3] -2.05% and 15.4% | [4] 12.2% and 13% | [5] -15.1% and 22.6% | [6] -0.25% and 27.9%

O=C(NCc1ccccc1)C1C(=O)C(=O)N(Cc2ccccc2)C1=O (stereo unspecified)
inactive: [1] -29.4% and 4.55% | [2] -22.6% and 0.8% | [3] -12.2% and -8.45% | [4] 2% and 14% | [5] -8.8% and -3.45% | [6] -36% and 2.6%

CC(=O)OCC1OC(n2cnc3c(N)ncnc32)C(OC(C)=O)C1OC(C)=O (stereo unspecified)
inactive: [1] 3.05% and 8.1% | [2] -8.9% and -3.3% | [3] 18.8% and 0.2% | [4] 14.2% and 11.4% | [5] 5.3% and -0.8% | [6] 18.1% and -0.25%

CC(C)(C)c1cc([N+](C)(C)C)cc(C(C)(C)C)n1
inactive: [1] 1.6% and 19.6% | [2] -5.3% and 8.25% | [3] 1.05% and 14.8% | [4] 2.3% and -16.7% | [5] 20.6% and -2.05% | [6] 6.3% and -5.55%

O=C(O)CCC(=O)c1ccc2ccccc2c1
inactive: [1] 60% and 8.8% | [2] 21.6% and 6.95% | [3] 44.8% and -5.7% | [4] 11.2% and -14.1% | [5] 9.15% and -23.1% | [6] 44.2% and 40.7%

CC1(C)CC(=O)CC(=O)C1
inactive: [1] 25.2% and 10.2% | [2] 12.8% and 3.15% | [3] -9.3% and 4.6% | [4] 18.8% and 0.85% | [5] 2.55% and 6.75% | [6] 18.6% and 6.8%

NCC(O)c1ccc(O)c(O)c1 (stereo unspecified)
inactive: [1] 38.8% and 19.4% | [2] 39.9% and -5.9% | [3] 30.9% and -7.2% | [4] 19% and -32.3% | [5] 28.5% and 13.4% | [6] 44.6% and 14.8%

CC(=O)OC1CCC2(C)C(CCC3(C)C2CCC2C4=CC(C)(C)CCC4(C)CCC23C)C1(C)C (stereo unspecified)
inactive: [1] 14.1% and -0.45% | [2] 10% and -9.7% | [3] -10.7% and -1.75% | [4] 13.4% and -3.6% | [5] 10.6% and -4.15% | [6] 20.1% and 7.15%

CC(=O)OCC1OC(n2c(=S)n(-c3ccccc3)c(=O)c3cc(Br)ccc32)C(OC(C)=O)C(OC(C)=O)C1OC(C)=O (stereo unspecified)
inactive: [1] 4.85% and -36.2% | [2] -1.9% and -27.9% | [3] 1.4% and -26.9% | [4] 5.25% and 15.2% | [5] -14.6% and -0.3% | [6] 12.5% and -19.2%

O=C(O)C1OC1C(=O)O (stereo unspecified)
inactive: [1] -24.1% and -0.45% | [2] -30.2% and -4.6% | [3] -23.9% and -5.4% | [4] -39.7% and -23.8% | [5] -21.5% and -5.95% | [6] -10.4% and 13.7%

CC(=O)OC1CC2CCC1(C)C2(C)C (stereo unspecified)
inactive: [1] 34.9% and 30.8% and -12.2% | [2] 26.9% and 26.1% and -20.2% | [3] 25.8% and -34.8% and -3.7% | [4] 19.9% and 18.3% and 5.2% | [5] 29.5% and -30.4% and 3.55% | [6] 4.85% and -78.1% and -14.2%

O=c1cc2oc3cc(O)c(O)cc3c(-c3ccccc3)c-2cc1O
inactive: [1] -4.25% and 15.2% | [2] -16.1% and 32.5% | [3] -3.15% and 25.9% | [4] -5.9% and -23.8% | [5] -10.2% and 15.9% | [6] -4.15% and 34.9%

NC1CCC(N)CC1 (stereo unspecified)
inactive: [1] 7.75% and 9.05% | [2] 10% and -5.85% | [3] 0.2% and 0.75% | [4] -11.8% and -16.1% | [5] 8.65% and 10.4% | [6] -6.35% and 1.4%

COc1ccc(C2c3cc(OC)c(OC)cc3CC(C(=O)O)C2C(=O)N(C)C)cc1OC (stereo unspecified)
inactive: [1] -2.05% and -30.2% | [2] 8% and -4.6% | [3] 35.3% and -0.15% | [4] 26.6% and 10.1% | [5] 4.7% and -4% | [6] 13.1% and 1.9%

CNC(=O)C(CC(C)C)NC(=O)C(C)NC(=O)C(Cc1ccc(OCc2ccccc2)cc1)NC(=O)C(COCc1ccccc1)NC(=O)OC(C)(C)C (stereo unspecified) (Boc-S(Bn)Y(Bn)AL-NHMe; configuration not given here)
inactive: [1] -7.2% and -29.6% | [2] -17.5% and -21.1% | [3] -20.1% and -17% | [4] 17.1% and 6.9% | [5] 25% and -1.35% | [6] 1.1% and -0.25%
